Screens deposited in PubChem BioAssay by Sanford-Burnham Center for Chemical Genomics.
A3G deaminase = APOBEC3G (human) deaminase inhibition | recombinant A3G, ssDNA deamination FAM/TAMRA fluorescence | inhibition, % at 20 µM | 330,000 compounds, 0.28% hits;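 active = inhibition of at least 40% at 20 µM, with no more than 30% in the related APOBEC3A deaminase screen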;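 note: plate controls were DMSO wells with A3G for no effect and wells lacking A3G enzyme for full effect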
Target sequence (Q9HC16 whole entry, looked up): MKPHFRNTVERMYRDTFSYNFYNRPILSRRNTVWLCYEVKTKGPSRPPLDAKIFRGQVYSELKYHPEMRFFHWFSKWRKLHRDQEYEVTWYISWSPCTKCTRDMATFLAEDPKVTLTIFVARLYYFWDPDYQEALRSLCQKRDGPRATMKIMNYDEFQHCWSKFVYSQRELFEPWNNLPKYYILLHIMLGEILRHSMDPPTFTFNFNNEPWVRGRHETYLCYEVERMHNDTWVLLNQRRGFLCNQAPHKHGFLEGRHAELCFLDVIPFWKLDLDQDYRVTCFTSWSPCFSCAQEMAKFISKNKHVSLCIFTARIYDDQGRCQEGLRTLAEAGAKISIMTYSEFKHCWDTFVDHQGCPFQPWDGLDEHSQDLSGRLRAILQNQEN
NPR1 activator = GC-A (human) enzyme activation; HEK293 GC-A cells, cGMP TR-FRET, EC30 ANP; 0% at EC30 ANP, 100% saturating ANP; activation, % at 10 µM; 370,000 compounds, 0.14% hits; P16066; AID 1671463; in the data active = activation above about 40%
NPR2 activator = GC-B (human) receptor activation; activation, % at 10 µM; AID 1920062; HEK293-GC-B cells, CNP EC30, cGMP TR-FRET; 0% at EC30 CNP, 100% saturating CNP; P20594; 370,000 compounds, 0.11% hits;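 active = activation at 10 µM reaching about 35% in either raw or pattern-adjusted values, limit read from the data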
APOBEC3A inh = blocks human APOBEC3A ssDNA deamination; P31941; 330,000 compounds, 0.41% hits; AID 493011; recombinant A3A, FAM/TAMRA ssDNA deamination fluorescence; inhibition, % at 20 µM;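 active = at least 40% inhibition at 20 µM here, with at most 30% in a related deaminase screen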;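 note: plate controls were A3A with DMSO for no effect and wells lacking A3A enzyme for full effect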
FAS-TE inh = blocks the thioesterase domain of human fatty acid synthase; P49327; inhibition, % at 15 µM; AID 602261; 360,000 compounds, 0.67% hits; recombinant FAS-TE, OMFH fluorogenic substrate, fluorescence endpoint;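 active = compounds whose normalised, plate-corrected inhibition of enzyme fluorescence in the single-dose primary screen is 50% or more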;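 note: 0% = DMSO with enzyme and 100% = substrate without enzyme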
FAS-TE conf = FAS thioesterase (human) inhibition, confirmation | inhibition, % at 15 µM | recombinant FAS-TE, OMFH fluorogenic substrate, fluorescence | shares compounds with FAS-TE inh | AID 624325 | 2,300 compounds, 45% hits;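 active = compounds inhibiting the enzyme by at least 50% at 15 µM in any one of the replicates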;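 note: 0% = enzyme with DMSO only and 100% = wells lacking enzyme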
Starred values were filed as active, the others as inactive; x = not tested or not shown. Hits are enriched below; roughly 1.4% of the tested compounds scored in any of these assays.

SMILES	A3G deaminase	NPR1 activator	NPR2 activator	APOBEC3A inh	FAS-TE inh	FAS-TE conf
O=C(Cn1c(-c2cncs2)nc2ccccc21)N1CCOCC1	x	6	-7	x	x	x
COc1ccc(C(=O)COC(=O)c2cc([N+](=O)[O-])ccc2N2CCOCC2)c(OC)c1	-5	5	3	9	75*	75*
CC(C)CSc1ncc(-c2cccc(C(F)(F)F)c2)cn1	-7	4	-4	0	51*	49*
O=S(=O)(CC1NCc2ccccc21)NCc1ccc(F)cc1 (stereo not drawn)	x	-1	-1	x	x	x
CCN1CCCCC(NC(=O)c2cc(OC)c(OC)c(OC)c2)C1=O (stereo not drawn)	x	3	8	x	x	x
C[C@@H]1NC(=O)[C@@]2(C)[C@@H](c3ccccc3)[C@H]3COc4ccc(Cl)cc4[C@@H]3N2C1=O	-11	-2	1	-5	-9	x
CCN(CC)S(=O)(=O)c1ccc(C2=NOC3(C2)N(C)c2ccccc2C3(C)C)cc1 (stereo not drawn)	5	2	6	0	50	x
Cc1ccccc1NC(=O)N(C)[C@H]1C[C@H]2c3[nH]c4c(-c5ccc6c(c5)OCO6)cccc4c3CCN2C[C@H]1[C@H](C)O	x	-4	-7	x	x	x
O=C(OCC(=O)N1CCc2ccccc2C1)c1ccc(Cl)c([N+](=O)[O-])c1	-10	8	6	-3	72*	71*
CN1C[C@H](C(=O)NC2(C)OC3(O)[C@@H]4CCCN4C(=O)[C@H](Cc4ccccc4)N3C2=O)CC2c3cccc4[nH]cc(c34)C[C@H]21 (stereo partly drawn)	-2	2	-2	-1	59*	73*
S=c1nc(-c2cccc(Cl)c2)[nH][nH]1	x	-1	-12	x	-3	x
C[C@H](CO)N1C[C@H](C)[C@@H](CN(C)C(=O)Nc2ccc(C(F)(F)F)cc2)Oc2c(NC(=O)Nc3ccccc3)cccc2C1=O	1	-7	-1	2	64*	x
Cc1ccc([N+](=O)[O-])cc1S(=O)(=O)Nc1cccc(-c2ccc(N3CCOCC3)nn2)c1	-5	-2	-8	-2	14	x
Nc1nc(Cl)nc2c1ncn2[C@@H]1O[C@H](CO)[C@@H](O)[C@@H]1F	x	3	9	x	x	x
S=C(Nc1ccccc1)OC1CCC12CCC(c1ccccc1)CC2 (stereo not drawn)	x	4	7	x	x	x
C=CCn1c(SCc2ccc(Br)cc2F)nc2cc(C(=O)O)ccc2c1=O	-7	8	4	0	62*	65*
CCN1C(=O)[C@H]2[C@@H](c3ccc(-c4ccc(C(C)=O)cc4)c(OC)c3)N[C@@](Cc3ccccc3)(C(=O)OC)[C@H]2C1=O	-7	-2	-2	-3	65*	37
O=C(Nc1cnn(C23CC4CC(CC(C4)C2)C3)c1)c1cnn2c(C(F)(F)F)cc(-c3ccco3)nc12	-1	-1	-3	-2	61*	-1
CN(CC(=O)Nc1ccccc1Cl)C(=O)COC(=O)c1cc([N+](=O)[O-])ccc1N1CCOCC1	0	2	3	3	42	x
CCOC(=O)c1c(NC(=O)c2ccccc2C(=O)O)sc2c1CCCC2	0	-2	-5	2	-4	x
Cc1cccc(N2CC(C(=O)Nc3nnc(SCC(=O)Nc4nccs4)s3)CC2=O)c1 (stereo not drawn)	-3	-3	2	2	-1	x
COc1cccc2c1-c1c(C(=O)O)cccc1C2=O	-7	-5	-1	0	-4	x
Cc1nc(/N=C(\N)NC(=O)N2c3ccccc3Sc3ccccc32)nc2ccccc12	-10	6	5	-3	68*	16
CCN(CC(=O)NCc1ccc(Cl)cc1)C(=O)/C=C/c1ccc(Cl)c([N+](=O)[O-])c1	4	-3	-1	-3	65*	47
Cc1ccccc1-c1nc(CS(=O)CC(=O)NCc2ccccc2)c(C)o1 (stereo not drawn)	10	-3	3	5	-2	x
Cc1cccc([C@@H]2[C@@H]3C(=O)N(Cc4ccccc4)C(=O)[C@@H]3[C@]3(CC(C)C)C(=O)N(c4cccc(Cl)c4)C(=O)N23)c1	-3	-16	-23	0	72*	27
C=CCNC(=O)/C(=C\c1ccc(OC)cc1)NC(=O)c1ccc([N+](=O)[O-])cc1	-2	2	-2	2	76*	83*
Cn1c(CSc2nc3ccccc3s2)nc2ccccc21	-7	1	-6	2	0	x
Cc1ccc(S(=O)(=O)NN=C2CCC(C(C)(C)C)CC2)cc1[N+](=O)[O-] (stereo not drawn)	-7	x	x	-5	67*	47*
